# Test results taken from PubChem BioAssay (Tox21).
# Results filed as inconclusive are left out. Entries that show only a call come without a potency. Activity calls are given as the source filed them. Unless noted, calls come from the whole dose curve.
# Key:
# [1] = Nuclear factor erythroid 2-related factor 2/antioxidant responsive element (Nrf2/ARE) small molecule agonists: qHTS cell viability counter screen in human keratinocytes (AID 1919968; active = well fitted cell-killing curve with a large enough effect in the repeat runs; note: nearly all actives have a fitted effect of over 55% in size; note: potency is the fitted concentration of half-maximal effect)
# Summary of the method: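 Cells of the KeratinoSens line were plated at 1,500 per well and left for 5 h before compound transfer from DMSO stocks. After a 23 h incubation (37 C, 5% CO2), CellTiter-Fluor was added. Signal was taken as fluorescence intensity 1 h later.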
# [2] = molecular target: Gonadotropin-releasing hormone receptor (Homo sapiens) (UniProt P30968); experiment: Human gonadotropin-releasing hormone receptor (GnRHR) small molecule agonists, calcium flux assay in GnRHR-HEK293 cells (AID 1920063); note: nearly all actives have a fitted effect of over 35% in size
# Sequence of Gonadotropin-releasing hormone receptor (Homo sapiens) (P30968 whole entry, looked up): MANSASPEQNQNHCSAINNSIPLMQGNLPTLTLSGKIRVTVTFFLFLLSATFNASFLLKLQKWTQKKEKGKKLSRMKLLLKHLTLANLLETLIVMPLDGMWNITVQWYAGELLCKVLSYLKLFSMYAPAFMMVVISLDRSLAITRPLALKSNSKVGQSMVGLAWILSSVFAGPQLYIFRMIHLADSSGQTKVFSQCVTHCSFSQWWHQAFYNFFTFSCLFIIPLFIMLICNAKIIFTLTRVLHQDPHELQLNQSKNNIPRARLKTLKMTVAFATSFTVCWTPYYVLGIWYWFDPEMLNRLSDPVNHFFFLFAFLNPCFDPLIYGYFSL
# Summary of the method: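 Compounds dissolved in DMSO are pin-transferred onto dye-loaded GnRHR-HEK293 cells, which were seeded 18 h before at 37 C/5% CO2. Calcium signal is read as fluorescence intensity at 1 s intervals for 3 min.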
# [3] = G protein-coupled receptor (GPCR) small molecule agonists, calcium flux assay: HEK293 wild type cell line counter screen (AID 1920065)
# Summary of the method: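 Tox21 10K compounds, 15 concentrations each in triplicate, pin-transferred in DMSO onto dye-loaded cells; kinetic read at 480/540 nm for 3 min, 1 s intervals.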
# [4] = p53 small molecule agonists, cell-based qHTS assay with human liver microsomes: qHTS cell viability counter screen (AID 1963579); note: nearly all actives have a fitted effect of over 45% in size
# Summary of the method: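 In this multiplexed counter screen, the reporter plates were subsequently treated with CellTiter-Glo so that cell viability, reflected by luminescence, could be recorded for p53RE-bla cells dosed 16 h with compounds under microsomal activation (HLM and NADPH).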
# [5] = p53 small molecule agonists, cell-based qHTS assay with rat liver microsomes: qHTS cell viability counter screen (AID 1963580); note: nearly all actives have a fitted effect of over 45% in size
# Summary of the method: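 Rat liver microsome (0.5 mg/mL final) and NADPH (0.5 mg/mL final) co-incubation with compounds for 16 h at 37 C on HCT-116 p53RE-bla cells; cytotoxicity taken from intracellular ATP luminescence.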
# [6] = molecular target: 5-hydroxytryptamine receptor 2A (Homo sapiens) (UniProt P28223); experiment: 5-hydroxytryptamine receptor 2A (HTR2A) small molecule agonists, cell-based qHTS assay (AID 1963587); note: nearly all actives have a fitted effect of over 30% in size
# Sequence of 5-hydroxytryptamine receptor 2A (Homo sapiens) (P28223 whole entry, looked up): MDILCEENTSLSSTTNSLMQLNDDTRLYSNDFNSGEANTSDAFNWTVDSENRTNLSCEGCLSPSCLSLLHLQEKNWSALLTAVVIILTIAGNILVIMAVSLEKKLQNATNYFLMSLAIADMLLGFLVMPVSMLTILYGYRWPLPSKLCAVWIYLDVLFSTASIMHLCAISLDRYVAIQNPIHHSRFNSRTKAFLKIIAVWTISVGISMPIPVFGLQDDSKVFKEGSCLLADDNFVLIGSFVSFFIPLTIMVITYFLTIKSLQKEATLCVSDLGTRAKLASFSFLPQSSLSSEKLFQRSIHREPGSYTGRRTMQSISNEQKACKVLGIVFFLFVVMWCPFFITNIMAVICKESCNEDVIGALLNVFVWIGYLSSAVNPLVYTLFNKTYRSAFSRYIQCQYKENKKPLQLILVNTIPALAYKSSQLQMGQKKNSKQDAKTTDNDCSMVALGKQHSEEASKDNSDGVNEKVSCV
# Summary of the method: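 Kinetic calcium-flux fluorescence (2 min, 1 sec intervals) after compound addition in agonist mode. HTR2A-CHO cells were cultured 18 h, then dye-loaded 1 h at 37 C.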
# [7] = molecular target: Muscarinic acetylcholine receptor M1 (Homo sapiens) (UniProt P11229); experiment: Cholinergic receptor muscarinic 1 (CHRM1) small molecule agonists, cell-based qHTS assay (AID 1963589); note: nearly all actives have a fitted effect of over 35% in size
# Sequence of Muscarinic acetylcholine receptor M1 (Homo sapiens) (P11229 whole entry, looked up): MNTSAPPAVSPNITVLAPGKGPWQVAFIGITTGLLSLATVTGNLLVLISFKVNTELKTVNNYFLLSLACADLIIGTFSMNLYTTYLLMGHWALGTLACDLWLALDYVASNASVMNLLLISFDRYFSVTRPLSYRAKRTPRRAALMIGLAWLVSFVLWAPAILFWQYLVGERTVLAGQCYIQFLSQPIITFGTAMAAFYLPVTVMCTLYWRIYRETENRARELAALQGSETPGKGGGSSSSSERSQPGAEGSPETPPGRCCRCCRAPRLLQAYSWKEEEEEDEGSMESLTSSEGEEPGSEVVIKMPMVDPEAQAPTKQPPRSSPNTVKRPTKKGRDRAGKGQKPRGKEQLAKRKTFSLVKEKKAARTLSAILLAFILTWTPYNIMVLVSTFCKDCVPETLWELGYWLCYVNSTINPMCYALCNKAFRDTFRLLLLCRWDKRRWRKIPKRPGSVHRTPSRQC
# Summary of the method: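 Homogeneous fluorescence calcium flux, agonist mode. Human M1-expressing CHO cells; compound dosed at 15 concentrations, three independent runs; signal sampled every 1 sec.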
# [8] = p53 small molecule agonists, cell-based qHTS assay with human liver microsomes (AID 1963577);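 note: p53 response element beta-lactamase reporter cells with liver microsomes plus NADPH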
# Summary of the method: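 16 h, 37 C exposure of p53RE-bla cells to compounds with human liver microsomes and NADPH (0.5 mg/mL final each); detection via LiveBLAzer mixture, 2 h dark at room temperature.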
# [9] = p53 small molecule agonists, cell-based qHTS assay: qHTS cell viability counter screen (AID 1963581); note: nearly all actives have a fitted effect of over 45% in size
# Summary of the method: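 ATP content measured by luminescence in HCT-116 p53RE-bla cells treated 16 h at 37 C, same wells as the reporter screen.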
# [10] = molecular target: 5-hydroxytryptamine receptor 2A (Homo sapiens) (UniProt P28223); experiment: 5-hydroxytryptamine receptor 2A (HTR2A) small molecule antagonists, cell-based qHTS assay (AID 1963586); note: nearly all actives have a fitted effect of over 45% in size; note: potency is the fitted concentration of half-maximal effect
# Summary of the method: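 CHO cells stably expressing human HTR2A were plated for 18 h at 37 C, then loaded with calcium dye for 1 h. Compounds were preincubated 5 min at room temperature before DOI (4 nM solution) was added. Kinetic fluorescence was read for 3 min.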
# [11] = cAMP Responsive Elements (CRE) small molecule antagonists, cell-based qHTS assay (AID 1963591; active = well fitted inhibition curve with a large enough effect in the signal ratio in the repeat runs, not every such curve was filed as active; the % refers to the signal ratio)
# Summary of the method: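 First, CRE-bla HEK293T cells settled 18 h at 37 C. Next, compound and 0.25 uM final NKH477 were applied for 3 h. Last, LiveBLAzer B/G substrate was loaded for 2 h at room temperature.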
# [12] = molecular target: Beta-2 adrenergic receptor (Homo sapiens) (UniProt P07550); experiment: Adrenergic beta2 receptor (ADRB2) small molecule antagonists, cell-based qHTS assay (AID 1963592); note: series mostly up to about 92 µM; nearly all actives have a fitted effect of over 50% in size
# Sequence of Beta-2 adrenergic receptor (Homo sapiens) (P07550 whole entry, looked up): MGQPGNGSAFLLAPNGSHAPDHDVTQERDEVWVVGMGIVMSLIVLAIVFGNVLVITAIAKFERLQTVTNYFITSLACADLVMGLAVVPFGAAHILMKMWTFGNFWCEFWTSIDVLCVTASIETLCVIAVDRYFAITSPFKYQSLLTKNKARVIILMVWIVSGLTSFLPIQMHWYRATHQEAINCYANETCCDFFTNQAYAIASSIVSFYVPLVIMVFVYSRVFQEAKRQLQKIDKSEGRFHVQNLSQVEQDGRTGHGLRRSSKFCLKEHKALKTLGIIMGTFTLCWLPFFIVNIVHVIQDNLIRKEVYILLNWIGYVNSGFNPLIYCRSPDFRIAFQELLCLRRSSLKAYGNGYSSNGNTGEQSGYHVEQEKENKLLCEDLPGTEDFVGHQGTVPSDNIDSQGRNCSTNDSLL
# Summary of the method: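 Assay format: CHO-ADRB2 cells, 18-20hr seeding at 37C/5% CO2, then compound plus 1nM isoproterenol agonist mix for 0.5hr RT. Homogeneous time-resolved fluorescence cAMP detection after 1hr, expressed as 665/615 nm ratio.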
# [13] = molecular target: Beta-2 adrenergic receptor (Homo sapiens) (UniProt P07550); experiment: Adrenergic beta2 receptor (ADRB2) small molecule agonists, cell-based qHTS assay (AID 1963593);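 note: CHO cells stably overexpressing human ADRB2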
# Summary of the method: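 CHO cells stably over-expressing ADRB2 were plated overnight at 37C, then dosed with compounds plus a stimulation mix containing 100uM IBMX and 25uM Ro-20-1724 for 0.5hr at room temperature. cAMP was measured by HTRF competition, 1hr.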
# [14] = molecular target: D(2) dopamine receptor (Homo sapiens) (UniProt P14416); experiment: Dopamine D2 receptor (DRD2) small molecule agonists, cell-based qHTS assay (AID 1963594); note: nearly all actives have a fitted effect of over 35% in size
# Sequence of D(2) dopamine receptor (Homo sapiens) (P14416 whole entry, looked up): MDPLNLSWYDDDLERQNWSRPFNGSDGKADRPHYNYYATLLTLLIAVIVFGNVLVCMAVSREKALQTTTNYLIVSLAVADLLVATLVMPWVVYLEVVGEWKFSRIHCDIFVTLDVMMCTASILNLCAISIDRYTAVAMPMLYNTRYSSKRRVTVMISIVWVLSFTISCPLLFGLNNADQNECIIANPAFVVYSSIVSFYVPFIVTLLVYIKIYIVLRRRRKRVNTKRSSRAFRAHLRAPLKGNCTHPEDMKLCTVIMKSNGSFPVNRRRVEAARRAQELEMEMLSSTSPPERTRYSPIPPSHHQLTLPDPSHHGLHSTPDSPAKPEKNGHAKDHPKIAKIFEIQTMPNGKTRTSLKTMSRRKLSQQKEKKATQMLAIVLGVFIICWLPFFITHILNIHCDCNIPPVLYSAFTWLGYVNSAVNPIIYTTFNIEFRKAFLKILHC
# Summary of the method: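 cAMP accumulation in DRD2-HEK293 cells measured by HTRF after 1 h detection; compounds added 10 min before NKH477 (200nM […]) forskolin-analogue stimulation, 30 min at room temperature, with Ro20-1724 present at 0.1 mM final.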
# [15] = molecular target: Muscarinic acetylcholine receptor M1 (Homo sapiens) (UniProt P11229); experiment: Cholinergic receptor muscarinic 1 (CHRM1) small molecule antagonists, cell-based qHTS assay (AID 1963588); note: nearly all actives have a fitted effect of over 40% in size
# Summary of the method: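 Compounds were tested at 15 concentrations in three independent runs. Dye-loaded CHRM1-CHO cells were exposed 5 min at room temperature before stimulation by acetylcholine added at 50nM. Intracellular calcium was read kinetically on FDSS for 3 min.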
# [16] = cAMP Responsive Elements (CRE) small molecule agonists, cell-based qHTS assay (AID 1963590)
# Summary of the method: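 HEK 293T cells stably bearing CRE-bla were plated at 2,000 cells per well and rested 18 h. Compounds, positive controls or DMSO were added for 3 h at 37 C. LiveBLAzer B/G substrate was then loaded for 2 h at room temperature.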
# [17] = molecular target: D(2) dopamine receptor (Homo sapiens) (UniProt P14416); experiment: Dopamine D2 receptor (DRD2) small molecule antagonists, cell-based qHTS assay (AID 1963595; active = well fitted inhibition curve with a large enough effect in the signal ratio in the repeat runs, with a control signal flat; the % refers to the signal ratio)
# Summary of the method: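 Human DRD2 antagonist qHTS measuring cAMP by HTRF. The cells are exposed to compound for 10 min, then to NKH477 (200 nM) and quinpirole (12 nM) for 30 min at RT, with Ro20-1724 (0.1 mM) present throughout.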
# [18] = p53 small molecule agonists, cell-based qHTS assay with rat liver microsomes (AID 1963578)
# Summary of the method: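 With rat liver microsomes and NADPH present (0.5 mg/mL final each), p53RE-bla cells are treated with compound for 16 h at 37 C. LiveBLAzer detection mixture is then applied for 2 h at room temperature in the dark.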
# [19] = p53 small molecule agonists, cell-based qHTS assay (AID 1963582; active = well fitted activation curve with a large enough effect in the signal ratio in the repeat runs, not every such curve was filed as active; the % refers to the signal ratio)
# Summary of the method: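 16 h compound exposure (37 C) of p53 response element–bla cells, preceded by 5 h recovery at 37 C/5% CO2; read-out via LiveBLAzer B/G FRET substrate, 2 h RT, fluorescence intensity.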
SMILES,Potency [1],Potency [2],Potency [3],Potency [4],Potency [5],Potency [6],Potency [7],Potency [8],Potency [9],Potency [10],Potency [11],Potency [12],Potency [13],Potency [14],Potency [15],Potency [16],Potency [17],Potency [18],Potency [19]
CCCCC(CC)COC(=O)c1ccccc1C(=O)O (stereo unspecified),inactive,inactive,inactive,inactive,inactive,inactive,inactive,,,,,,,,,,,,
CCOC(=O)/C=C(C)/C=C/C=C(C)/C=C/c1c(C)cc(OC)c(C)c1C,inactive,inactive,inactive,,inactive,inactive,inactive,inactive,inactive,inactive,inactive,inactive,inactive,inactive,,,,,
Cc1ccccc1S,inactive,inactive,inactive,inactive,inactive,inactive,inactive,,,inactive,inactive,inactive,,inactive,inactive,inactive,inactive,,
C[C@H]1C[C@H]2[C@@H]3CCC4=CC(=O)C=C[C@]4(C)[C@@]3(Cl)[C@@H](O)C[C@]2(C)[C@@]1(O)C(=O)CO,inactive,inactive,inactive,inactive,inactive,,,,inactive,,,inactive,,inactive,,,inactive,inactive,inactive
CCc1oc2ccccc2c1C(=O)c1cc(I)c(O)c(I)c1,5.96 µM (active),inactive,inactive,,inactive,inactive,inactive,inactive,inactive,,inactive,inactive,inactive,inactive,inactive,inactive,inactive,inactive,
CC(C)COC(=O)c1ccc(O)cc1,inactive,inactive,inactive,inactive,inactive,inactive,inactive,inactive,,inactive,,,,,inactive,,inactive,inactive,inactive
OC[C@H]1O[C@@H](OCCc2ccc(O)cc2)[C@H](O)[C@@H](O)[C@@H]1O,inactive,inactive,inactive,,inactive,,inactive,inactive,,inactive,inactive,inactive,inactive,,inactive,inactive,inactive,inactive,inactive
Cc1cccc(N(C)C(=S)Oc2ccc3c(c2)C2CCC3C2)c1 (stereo unspecified),inactive,inactive,inactive,inactive,inactive,inactive,inactive,,inactive,1.63 µM (active),inactive,inactive,,inactive,inactive,,inactive,,inactive
CC1(C)C(=O)N(Br)C(=O)N1Br,inactive,inactive,inactive,inactive,,inactive,inactive,,inactive,inactive,inactive,inactive,inactive,inactive,inactive,inactive,inactive,inactive,inactive
